In ChEMBL document CHEMBL3988442, “University of Dundee, Small-Polar-MMV Screening Library” (2021):
The campaign covered roughly 69,000 compounds. About 950 (1.4%) showed an effect of 50% or more. The sample holds strong results, similar compounds and a random draw of the others, so the mix is not that of the screen.

Each molecule was assayed on Mycobacterium tuberculosis (assay: Cornell M. t heat shock assay; note: in the data most compounds retested in dose-response had high values).
Type: functional, organism-based
Set-up: dose or concentration left out as unconfirmed

| SMILES | Percent Effect [%] |
| --- | --- |
| CS(=O)(=O)CC(=O)NCC1OCCc2cn(CC3CC3)nc21 (stereo not drawn) | 11.68 |
| Cc1ccc(C(=O)N2C[C@@H]3CC[C@H](C2)N(Cc2ccccc2)C3)cn1 | -13.46 |
| Cc1cc(NCCNc2cccnc2)nc(-c2ccccc2O)n1 | 65.56 |
| CN(C)C(=O)N1C[C@@H]2CC[C@H](C1)N(Cc1nnc(-c3ccccc3)o1)C2 | 16.99 |
| COc1ccc(-c2nnc(CNCCn3cccn3)o2)cc1 | -11.96 |
| Cc1noc(C)c1CN(C)C(C)c1cccs1 (stereo not drawn) | 7.19 |
| Cc1nc(C)n(CC2CCCN2Cc2cn3c(C)cccc3n2)n1 (stereo not drawn) | -6.121 |
| O=C(CN1CCN(c2ccc3nncn3n2)CC1)NC1CCCCC1 | 57.46 |
| Cc1ccc(CNC(c2ccccc2)c2nccn2C)cc1C (stereo not drawn) | 103.6 |
| CO[C@H]1CCN(C(=O)c2ccsc2)[C@@H]2CN(CC3CC3)C[C@H]12.O=C(O)C(F)(F)F | -4.831 |
| CCC(CNC(=O)c1ccccn1)N1CCc2ccccc2C1 (stereo not drawn) | 64.91 |
| Cc1cnn(CCNCc2csc(-c3ccccc3)n2)c1 | 104.4 |
| O=C(O)c1cc(/C=C/c2ccc3ccccc3c2)ncn1 | 55.05 |
| CC(C)N1CCOCC2(CCCN(C(=O)CCc3cccnc3)C2)C1.O=C(O)C(F)(F)F (stereo not drawn) | -33.91 |
| Cc1nc(NC(C)C)nc2c1CN(Cc1nccn1C)CC2 | 12.34 |
| COCCN1C(=O)CC(N2CCN(c3ccc(OC)cc3)CC2)C1=O (stereo not drawn) | 70.99 |
| CC(C)(C)n1cc(C(=O)NCCCn2ccnc2)c2cccnc21 | -4.729 |
| O=c1cc(CN2CCCC2)nc2n1CCCN(CC1CC1)C2 | 59.59 |
| Cc1cc(=O)n(CC(=O)Nc2ccc(Cl)cc2)nc1C | -4.62 |
| CC(C)(C)c1n[nH]c(C2CN(CCc3ccncc3)CCO2)n1 (stereo not drawn) | 12.04 |
| CC(=O)N(Cc1noc(C2CC2)n1)C1CCN(Cc2ccncc2)C1 (stereo not drawn) | -2.088 |
| CC(C)Nc1ccnc(N2Cc3cnc(C(C)(C)C)nc3C2)n1 | 52.72 |
| Cc1ccc(CNCCC(O)(c2nccn2C)C(F)(F)F)o1 (stereo not drawn) | -16.27 |
| CCCc1cncnc1N1CCC(NCc2ccncc2)CC1 | 4.573 |

| SMILES | Percent Effect [%] |
| --- | --- |
| CCOc1ccc(Br)cc1C1CCCCN1.Cl (stereo not drawn) | 18.96 |
| CCN1CCOCC12CCN(C(=O)C1CCCC1)CC2.O=C(O)C(F)(F)F | -1.07 |
| O=C(O)C(F)(F)F.c1ccc(CN2CCCn3nnc(CNc4ncccn4)c3C2)nc1 | 11.56 |
| COc1cc(F)ccc1C(C(=O)O)N(C)Cc1ccon1 (stereo not drawn) | 98.53 |
| O=C(NCCc1cccs1)[C@H]1CO[C@H]2CCN(CC3CC3)C[C@H]2C1.O=C(O)C(F)(F)F | 1.069 |
| C=C1C(C)(C)[C@H]2CC[C@]1(C(=O)N1CCC(n3cc(CO)nn3)CC1)C2 | 11.02 |
| Cc1nc(Nc2nncs2)cc(C2CCCN2)n1.Cl (stereo not drawn) | 5.522 |
| CCn1cc(S(=O)(=O)N(C)Cc2c(Br)cnn2CC)c(C)n1 | -19.54 |
| CCc1noc(CN2CCN(C(=O)c3ccccn3)CC2)n1 | 7.072 |
| CCn1ccnc1CNCc1ccc(C)cc1OC(C)(C)C | 55.22 |
| CC(c1cccs1)N(C)Cc1cnc(-c2ccccn2)nc1 (stereo not drawn) | 106.1 |
| CN(C)c1nc2c(c(N3CCc4c(c(CO)nn4C)C3)n1)CCNC2 | -14.09 |
| C[C@@H]1CN(C(=O)c2ccc[nH]2)C[C@]12CCN(CCN1CCCC1)C2=O.O=C(O)C(F)(F)F | 22.28 |
| COCC(=O)N1CCCC(C)(c2nncn2C)C1 (stereo not drawn) | 11.29 |
| O=C1c2cnc(N3CCC(O)CC3)nc2CN1Cc1cccc(F)c1 | -32.08 |
| Cc1cc(NCc2ccc(O)cc2)n2nc(C)cc2n1 | 21.53 |
| Cc1cccc(-c2ccc(C(=O)N3CCN(C(C)C)CC3)c(=O)[nH]2)c1 | 7.848 |
| Cc1nc(C(C)(C)NC(=O)Nc2ccc(C#N)cc2)no1 | -15.18 |
| CC(C)Oc1ncnc2c1CCN(Cc1cccs1)CC2 | 17.98 |
| Cc1nc(CN2C(=O)COC3(CCN(Cc4ccsc4)CC3)C2C)cs1.O=C(O)C(F)(F)F (stereo not drawn) | -25.28 |
| Cl.c1ccc(CN2CCNCC(Cc3cnccn3)C2)cc1 (stereo not drawn) | -10.09 |
| CC(=O)N1CCCC1c1nnn2cc(Nc3ccccc3)ccc12.O=C(O)C(F)(F)F (stereo not drawn) | 86.99 |
| Cn1nnc2c1C(COCc1ccccn1)CN(Cc1ccoc1)C2.O=C(O)C(F)(F)F.O=C(O)C(F)(F)F (stereo not drawn) | -16.51 |
| CN(C)C1CCN(C(=O)c2cc(-c3ccn(C)n3)n3ccccc23)CC1.O=C(O)C(F)(F)F | 44.75 |

| SMILES | Percent Effect [%] |
| --- | --- |
| Cc1cnn(C2CN(Cc3noc(C)n3)C2)c1 | 1.101 |
| c1nc(CCNc2nc(C3CC3)nc3c2CCNCC3)c[nH]1 | -37.66 |
| O=C1CN(Cc2nnc(-c3ccccc3Br)o2)CCN1 | 14.67 |
| COCCN1CCC(CNCc2c[nH]nc2C(C)(C)C)CC1 | -7.94 |
| CN(Cc1noc(C2CC2)n1)C1CCN(Cc2ccncc2)C1 (stereo not drawn) | 51.32 |
| O=C(Cc1ccccn1)N1CCN2C[C@H](Oc3cncnc3)C[C@H]2C1.O=C(O)C(F)(F)F.O=C(O)C(F)(F)F | 3.514 |
| Cc1cc(Nc2nc(C)cs2)nc(C2CCCCN2CCO)n1 (stereo not drawn) | 103.2 |
| Cn1ccc(-c2cc(C(=O)N3CCCCC3)c3ccccn23)n1 | 2.688 |
| CNC(=O)CN1CCOCC2(CCCN(Cc3ccc(F)cc3)C2)C1.O=C(O)C(F)(F)F.O=C(O)C(F)(F)F (stereo not drawn) | -6.144 |
| Cc1cn2c(n1)C(CNCc1ccc(C)s1)CCC2 (stereo not drawn) | -22.18 |
| O=C(O)C(=O)O.c1cncc(CN2CCC(c3ccc4c(c3)OCO4)CC2)c1 | -6.288 |
| CC(C)C(=O)N1CCC[C@]2(C(=O)N(C)C)CN(c3ccccn3)C[C@@H]2C1.O=C(O)C(F)(F)F | -34.76 |
| COc1cc(N2C[C@H]3CCC[C@@H](CN(C)C)[C@H]3C2)ncn1.O=C(O)C(F)(F)F | -30.27 |
| OCCNc1cc(N2CCC(n3cc(C4CCCC4)nn3)CC2)ncn1 | 8.872 |
| FC(F)Oc1ccccc1CN1CCCC(c2nccn2CC2CC2)C1 (stereo not drawn) | 23.85 |
| CC[C@@H]1N(Cc2ccc(C)s2)CCC[C@]12CCC(=O)N2C.O=C(O)C(F)(F)F | 1.978 |
| Cc1ccc(OCCN(C)C(C)c2cccc(S(N)(=O)=O)c2)cc1 (stereo not drawn) | -22.37 |
| Cc1ccc(CNC(C)c2cc(F)ccc2N2CCN(C)CC2)o1 (stereo not drawn) | -35.24 |
| CN(C)S(=O)(=O)N1CCN(c2ccnc(N3CCCCC3)n2)CC1 | -3.243 |
| CN(C(=O)C1CCOCC1)[C@@H]1CCC[C@@H](N2CCCC2)[C@@H]1O | 60.86 |
| O=C(CC1CC1)N1CCn2cc(Cn3cccn3)nc2C1.O=C(O)C(F)(F)F | -0.6568 |
| COc1ccc2c(c1)CN(Cc1nc3c(cnn3C)c(=O)[nH]1)CC2 | -0.696 |
| Cc1ccc(CN2CCC3(CC2)C(=O)Nc2ccccc23)s1.O=C(O)C(F)(F)F | 0.7618 |
| COCC1Cn2nnc(-c3cnn(C)c3)c2CN1Cc1ccoc1.O=C(O)C(F)(F)F (stereo not drawn) | 5.008 |

| SMILES | Percent Effect [%] |
| --- | --- |
| CN(C)C(=O)[C@@H]1C[C@@H]2CCN(C3CCOCC3)C[C@H]2O1.O=C(O)C(F)(F)F | -21.42 |
| Cl.Cn1nc(C2CCN(C(=O)CN3CCCCC3)CC2)c2cccnc21 | -23.31 |
| CC(C)C(=O)Nc1cc(C(=O)NC2CC(C)(C)NC(C)(C)C2)nn1C | -49.16 |
| O=C(Nc1ccc(=O)n(Cc2ccccc2Cl)c1)C1CC1 | 42.02 |
| CCc1nc(CN2CCCN(Cc3noc(C4CC4)n3)CC2)cs1 | 67.89 |
| O=C(O)C(F)(F)F.O=C(O)C(F)(F)F.c1cncc(CN2CCc3ncnc(C4CCOC4)c3CC2)c1 (stereo not drawn) | -9.628 |
| CCc1nc(N2CCCC(CCCOC)C2)c2cnn(C)c2n1 (stereo not drawn) | -4.574 |
| Cc1nc(Nc2nnc(C)s2)cc(C2CCCN2)n1.Cl (stereo not drawn) | -7.337 |
| CCC(C)N1CCc2nc(N3CCCC3)nc(NC(C)C)c2C1 (stereo not drawn) | -2.093 |
| CS(=O)(=O)N1CCCC1c1cccc(Nc2nccs2)n1 (stereo not drawn) | 92.85 |
| Cc1cc(N[C@@H](CO)c2ccccc2)n2nc(C)c(C)c2n1 | 11.1 |
| Cc1cc(Oc2ccc(NC(=O)C3CC3)cc2)cc(C2CCNCC2)n1.Cl | 4.147 |
| O=C1N(Cc2ccc(F)c(F)c2)CCCC12CCN(C1CCSCC1)C2 (stereo not drawn) | 39.79 |
| COCCn1ccc(=O)c(OCC(=O)Nc2ccc(Br)cc2)c1C | 17.79 |
| c1ccc(Cc2nc(CNCCn3cccn3)cs2)cc1 | 96.34 |
| CNC(=O)CN1CCC2(CCCN(CC3CCOC3)C2)CC1.O=C(O)C(F)(F)F.O=C(O)C(F)(F)F (stereo not drawn) | 3.829 |
| Cc1nc(CN2CCCC2Cn2cncn2)nc2ccccc12 (stereo not drawn) | 19.17 |
| Cc1cnn(CCNCc2ccc(OCc3csc(C)n3)cc2)c1 | 5.493 |
| CSc1ccc(CNC(c2ccccc2)c2nccn2C)cc1 (stereo not drawn) | 105.2 |
| Cc1nn(C)c(C)c1S(=O)(=O)N1CC[C@H]2O[C@@H](C)C[C@H]2C1.O=C(O)C(F)(F)F | 4.759 |
| C=C(C)CN1CCN(Cc2cnc(-c3ccccc3C)nc2)CC1.O=C(O)CC(O)(CC(=O)O)C(=O)O | 1.349 |
